Results from PubChem BioAssay (NCI).
About 79,000 compounds went through this panel and 15% of them were active in at least one assay; those are over-represented in the sample as a whole. Unmarked numbers belong to inactive results. The source made the active and inactive calls. Cut-off read from the data, not from the text of the source: active = growth inhibition above about 70%; inactive = the rest.

Legend:
[1] = NCI Yeast Anticancer Drug Screen. Data for the rad50 strain (AID 155);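 note: 0% = growth of vehicle-only cultures of the same strain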; conditions: S. cerevisiae rad50 strain growth inhibition, active compounds read high
Method in brief: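 Cells are treated with compound, grown, and their growth is then scored against vehicle-only cultures of the same repair-deficient yeast strain.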

[2] = NCI Yeast Anticancer Drug Screen. Data for the mec2-1 strain (AID 157); conditions: S. cerevisiae mec2-1 strain, active compounds read high
Method in brief: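 Using mec2-1 yeast: add compound, measure growth, express inhibition versus vehicle-treated cultures.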

[3] = NCI Yeast Anticancer Drug Screen. Data for the sgs1 mgt1 strain (AID 161);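 note: 0% = growth of cultures given vehicle only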; conditions: S. cerevisiae sgs1 mgt1 strain, active compounds read high
Method in brief: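 Percent growth inhibition was derived by comparing compound-exposed mutant yeast with vehicle-exposed cultures. The strain carries alterations in DNA damage repair.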

[4] = NCI Yeast Anticancer Drug Screen. Data for the cln2 rad14 strain (AID 165);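 note: 0% = growth equal to vehicle treated cultures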; conditions: S. cerevisiae cln2 rad14 strain, active compounds read high
Method in brief: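 Yeast strain cln2 rad14, bearing defects in cell cycle control and DNA repair, serves as the test system; values reflect growth inhibition compared with vehicle.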

[5] = NCI Yeast Anticancer Drug Screen. Data for the bub3 strain (AID 167); conditions: S. cerevisiae bub3 mutant strain, active compounds read high
Method in brief: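 Part of a panel of yeast mutants defective in DNA damage repair or cell cycle regulation. Each strain is grown with compound, and inhibition is calculated relative to solvent-treated cultures.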

[6] = NCI Yeast Anticancer Drug Screen. Data for the mlh1 rad18 strain (AID 175); conditions: S. cerevisiae mlh1 rad18 strain growth inhibition, active compounds read high
Method in brief: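 Steps: expose repair-defective yeast to compound; measure growth; express inhibition against vehicle-treated controls.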

[7] = at 5.0 µM (retest, dose inferred, filed as 0.5)
[8] = at 50.0 µM (retest, dose inferred, filed as 5.0)

| Compound | growth inhibition [1, 7] | growth inhibition [1, 8] | growth inhibition ([1]; at 50.0 µM) | growth inhibition [2, 7] | growth inhibition [2, 8] | growth inhibition ([2]; at 50.0 µM) | growth inhibition [3, 7] | growth inhibition [3, 8] | growth inhibition ([3]; at 50.0 µM) | growth inhibition [4, 7] | growth inhibition [4, 8] | growth inhibition ([4]; at 50.0 µM) | growth inhibition [5, 7] | growth inhibition [5, 8] | growth inhibition ([5]; at 50.0 µM) | growth inhibition [6, 7] | growth inhibition [6, 8] | growth inhibition ([6]; at 50.0 µM) |
| --- | --- | --- | --- | --- | --- | --- | --- | --- | --- | --- | --- | --- | --- | --- | --- | --- | --- | --- |
| COC1C(C)OC(OC2CC(C)(O)Cc3cc4c(c(O)c32)C(=O)c2c(O)cc3c(c2C4=O)OC2OC3(C)C(O)C(N(C)C)C2O)C(OC)C1(C)OC (centres undefined) | 69% | 96% (active) | 89.5% (active) | 75% (active) | 99% (active) | 93% (active) | 76% (active) | 97% (active) | 91% (active) | 58% | 91% (active) | 88% (active) | 77% (active) | 94% (active) | 91.5% (active) | 83% (active) | 98% (active) | 90% (active) |
| CC(=O)OC1CCC2(C)C(CCC3C4=CCC(C5=CC(=O)OC5)C4(C)CCC32)C1 (centres undefined) | 3% | -33% | 82.8% (active) | -1% | 14% | 81.8% (active) | 5% | 55% | 91.3% (active) | 12% | 11% | 65.3% | 0% | 4% | 67.5% | 3% | -8% | 77.8% (active) |
| O=c1[nH]cnc2[nH]cc(CN3CCCCC3)c12 | 7% | 21% | 17.8% | -7% | 2% | 13.2% | -1% | 29% | -1.4% | -32% | 0% | 33.2% | 12% | -1% | -54.8% | 3% | 8% | 9.4% |
| O=C(O)C1C2c3cccc4cccc(c34)C12 (centres undefined) | -139% | 88% (active) | 44.8% | -50% | 72% (active) | 87.6% (active) | -56% | 74% (active) | 40.4% | -41% | 78% (active) | 85.3% (active) | -59% | 86% (active) | 93.2% (active) | -112% | 81% (active) | 83.8% (active) |
| COC1OC(COC(C)=O)C(OC(C)=O)C(OC(C)=O)[C]1(OC(C)=O)[Hg][O]C(C)=O (centres undefined) | 99% (active) | 99% (active) | 99.3% (active) | 100% (active) | 100% (active) | 98.5% (active) | 99% (active) | 99% (active) | 99.7% (active) | 99% (active) | 98% (active) | 99.4% (active) | 99% (active) | 99% (active) | 97.8% (active) | 99% (active) | 99% (active) | 99.7% (active) |
| [O-][n+]1onc2ccccc21 | 47% | 99% (active) | 98.3% (active) | 30% | 99% (active) | 52% | 29% | 99% (active) | 49.9% | 34% | 99% (active) | 97.7% (active) | 38% | 99% (active) | 46.7% | 63% | 99% (active) | 98.2% (active) |
| CC[CH2][Sn]([Br])([Br])[CH2]CC | 29% | 91% (active) | 83.2% (active) | 21% | 95% (active) | 87.2% (active) | 35% | 95% (active) | 87.1% (active) | 26% | 87% (active) | 85.2% (active) | 31% | 96% (active) | 83.2% (active) | 33% | 93% (active) | 87.1% (active) |
| CCC[CH2][Sn]([CH2]CCC)([S]C#N)[S]C#N | 95% (active) | 97% (active) | 89.3% (active) | 96% (active) | 97% (active) | 91% (active) | 93% (active) | 97% (active) | 90.5% (active) | 93% (active) | 97% (active) | 86% (active) | 96% (active) | 96% (active) | 89.1% (active) | 97% (active) | 97% (active) | 88% (active) |
